High-throughput results as filed in PubChem BioAssay.
nsP2pro primary – CHIKV nsP2 protease inhibition, primary qHTS; FRET peptide cleavage, nsP2pro, fluorescence 1 h; 31,000 compounds, 1.1% hits; Potency, µM (highest dose often 24.9 µM), inactives show top-dose activity change, negative = inhibition, most hits filed as inhibitors; Q8JUX6; AID 1964107; calls by dose curve; note: nearly all actives have a fitted effect of over 60% in size
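Purified recombinant nsP2pro (150 nM final) in 10 mM Tris-HCl pH 8.0 with 0.01% Tween 20 was preincubated 15 min at room temperature with compound (7 concentrations, up to 25 uM). FRET peptide 2 substrate (2.5 uM final) was then added; fluorescence was read after 1 h.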
* marks the source's active call; other numbers are inactive results; [ ] = remark or other dose. This excerpt belongs to a sample that is enriched for hits. % is set by controls: 0 for no effect and ±100 for the full control effect; potency is the fitted concentration of half-maximal effect.

Screening Cc1nn2c(c1-c1ccccc1OCc1ccccc1)N(C(=O)Cc1ccccc1)CCC2 returned nsP2pro primary inactive.
`CC1(C)OB(c2ccc(O)c3ncc(N4CCNCC4)cc23)OC1(C)C` gave nsP2pro primary inactive.
`OC[C@H]1O[C@@H](c2ccc(F)c(Cc3cc4ccccc4s3)c2)[C@H](O)[C@@H](O)[C@@H]1O` gave nsP2pro primary 12.4%.
O=C(O)/C=C/CCCCCCCO was read as nsP2pro primary -3.4%.
For Cc1cc(C)nc(NC(=S)N2CCN(c3cc(Br)cc(C(F)(F)F)c3)CC2)c1 the results were nsP2pro primary -6.3%.
For Cc1cc(C)n2nc(C(=O)N3CCCC4(CNC(=O)O4)C3)cc2n1 (stereo not drawn) the results were nsP2pro primary inactive.
COc1cccc(NC(=S)N2CCN(c3cc(C(F)(F)F)cc(C(F)(F)F)c3)CC2)n1 was read as nsP2pro primary -6.1%.
CC1=C(C(=O)O)/C(=C\CO[C@@H]2O[C@H](CO)[C@@H](O)[C@H](O)[C@H]2O)C(OC(=O)/C=C/c2ccc(O)cc2)C1 (stereo partly drawn) was read as nsP2pro primary 14.2%[10 µM].
For CCN1C(=O)c2ccccc2Sc2ccc(NC(=O)c3cccc(C)c3)cc21 the results were nsP2pro primary -4.5%.
`CN(C)S(=O)(=O)N1CC(CNC(=O)C2CC2)C2(CCCCC2)C1` (stereo not drawn) gave nsP2pro primary inactive.
Screening COc1cc(O)c(C(CC(=O)N2CCCC(c3nc4ccccc4o3)C2)c2ccc3c(c2)OCO3)c(OC)c1 (stereo not drawn) returned nsP2pro primary -21.0%[39.2 µM].
`COc1ccc(CCNC(=O)CCn2c(=O)c3ccccc3n(CC(=O)Nc3cc(Cl)ccc3C)c2=O)cc1OC` gave nsP2pro primary -11.0%.
COc1ccccc1-c1cc([C@H]2CN3CC[C@H]2C[C@@H]3COC(=O)NC2CCCCC2)nc(C)n1 was read as nsP2pro primary 10µM*.
COC(=O)c1c(-c2cccs2)csc1NC(=O)c1ccc(OC)c(OC)c1 was read as nsP2pro primary 12.6µM*.
Screening O=[N+]([O-])c1cc(Cl)ccc1S(=O)(=O)N1CCN(Cc2ccccc2)CC1 returned nsP2pro primary -6.8%.
For COCCn1c(C)cnc1CCNC(=O)NCC(C)C the results were nsP2pro primary inactive.
For O=C(COc1ccccc1)N[C@H]1CO[C@H]2[C@@H]1OC[C@@H]2Nc1nccc(-c2ccco2)n1 the results were nsP2pro primary 12.6µM*.
Screening CN[C@@H]1[C@@H](O)[C@@H](O[C@@H]2[C@@H](O)[C@H](O[C@H]3O[C@H]([C@@H](C)NC)CC[C@H]3N)[C@@H](N)C[C@H]2N)OC[C@]1(C)O returned nsP2pro primary -3.6%.
CCc1ccc(NCc2cc3cc(OC)c(OC)cc3n(CC(=O)Nc3cc(C)ccc3C)c2=O)cc1 was read as nsP2pro primary 10µM*.
Screening COc1ccc2nc(-c3cccc(C)c3)sc2c1 returned nsP2pro primary -2.0%.
CC(=O)OC1CCC2(C)C(CCC3(C)C2CC=C2C4C(C)C(C)CCC4(C)CCC23C)C1(C)C(=O)O (stereo not drawn) was read as nsP2pro primary 1.21µM*.
For Cc1cc(OCC(O)CN2CCN(c3cccc(Cl)c3)CC2)ccc1Cl (stereo not drawn) the results were nsP2pro primary 11.2µM*.
`CNC(=O)[C@@H]1C[C@@H](n2cc(CNC(=O)Cc3ccc(F)cc3)nn2)CN1` gave nsP2pro primary 2.6%.
`N#Cc1c(-c2cccs2)no[n+]1[O-]` gave nsP2pro primary -2.5%.
Screening Cc1cc(C)nc(NC(=S)N2CCN(c3ncc(Cl)cc3Cl)CC2)c1 returned nsP2pro primary 2.2%.
Screening CCN(CC)C(=O)N[C@@H]1C=C2c3cccc4[nH]cc(c34)C[C@@H]2N(C)C1 returned nsP2pro primary 12.4µM*.
`Cc1cc(C)nc(NC(=S)N2CCN(c3cccc4cnccc34)CC2)c1` gave nsP2pro primary -4.7%.
Screening CC(=O)Nc1ccc(CC(=O)O)cc1 returned nsP2pro primary 2.0%.
`O=C(c1ccc(-c2ccc(Cl)cc2)o1)N(Cc1ccccn1)c1ccc(N2CCNCC2)cc1` gave nsP2pro primary 0.9%.
`COc1ccc(N2CCN(C(=O)c3cc4ccc5cccnc5c4[nH]3)CC2)cc1` gave nsP2pro primary -9.0%.
Screening CC1=CC2OC3[C@H](O)C[C@@](C)([C@]34CO4)[C@@]2(CO)[C@H](O)C1=O (stereo partly drawn) returned nsP2pro primary 0.313µM*.
For CC#C[C@@H](CC(=O)O)c1ccc(OCc2cccc(-c3ccc(C(F)(F)F)cc3)c2)cc1 the results were nsP2pro primary 452.0%.
For Cc1noc(C)c1S(=O)(=O)N1CCC2(C1)C(=O)N(c1ccccc1)c1ccccc12 (stereo not drawn) the results were nsP2pro primary 2.9%.
`COCCn1c(C)cnc1CCNS(=O)(=O)c1c(C)nn(C)c1C` gave nsP2pro primary 10µM*.
Screening COc1ccc(S(=O)(=O)N2C[C@@H]3C[C@H](C2)c2c(NC(=O)c4ccccc4)ccc(=O)n2C3)cc1 returned nsP2pro primary 3.7%.
For CCCCCCCCCCCCCCCC(=O)OCC=C(C)C=CC=C(C)C=CC1=C(C)CCCC1(C)C the results were nsP2pro primary -16.3%.
`Cn1cc(-c2ccc3c(n2)CN(Cc2ccc(F)cc2)C(=O)CO3)cn1` gave nsP2pro primary -4.5%[39.2 µM].
`CCCc1ccc(OCC(=O)Nc2scc(-c3cccs3)c2C(=O)OC)cc1` gave nsP2pro primary -31.7%.
For NNc1ccc(NC(=O)c2cccs2)cn1 the results were nsP2pro primary inactive.
For CC1=C(C(=O)O)/C(=C\CO[C@@H]2O[C@H](CO)[C@@H](O)[C@H](O)[C@H]2O)C(OC(=O)/C=C\c2ccc(O)cc2)C1 (stereo partly drawn) the results were nsP2pro primary 0.0242µM*.
For CCCNC(=O)N(C1CCOCC1)C1CCN(C(=O)Cc2cccnc2)CC1 the results were nsP2pro primary 4.1%.
O=C(N[C@H]1C[C@@H](CO)N(CC2CCCCC2)C1)c1cccnc1 was read as nsP2pro primary -20.3%.
`Cc1ccc(S(=O)(=O)c2nc(S(=O)(=O)c3ccc(C)cc3)c(NC(C)C)s2)cc1` gave nsP2pro primary -12.7%.
`Cc1cnc(C(=O)N2CC(Cn3c(C)cnc3-c3ccncc3)C2)cn1` gave nsP2pro primary 6.9%.
CC(=O)C1CCC2C3CC=C4CC(O)CCC4(C)C3CCC12C (stereo not drawn) was read as nsP2pro primary -24.6%.
For COC(=O)c1ccccc1NC(=O)c1cc2nc(-c3ccccc3)cc(-c3ccccc3)n2n1 the results were nsP2pro primary -19.0%.
Cc1cc(C)nc(NC(=S)N2CCN(c3ccccc3C#N)CC2)c1 was read as nsP2pro primary 1.9%.
For O=C(O)CNC(=O)c1c(=O)cc(CCc2ccccc2)n2[nH]cnc12 the results were nsP2pro primary 52.0%.
For COc1ccc(CCNC(=O)c2cc3sccc3n2Cc2ccc(F)cc2)cc1OC the results were nsP2pro primary -6.6%.
Screening O=C(NC1CCCCC1)O[C@@H]1CO[C@H]2[C@@H]1OC[C@@H]2NS(=O)(=O)c1ccc(Cl)cc1 returned nsP2pro primary -20.9%.
